In PubChem BioAssay (NCATS):
Values joined by “and” are separate entries in the source; they are usually repeats but may differ in a detail not shown here. Identical values can stand only once. Records with an inconclusive call do not appear. Entries that show only a call come without a potency. A number with no mark means an inactive call. Active and inactive are the calls of the source. Calls come from the whole dose curve; as a rule, active = well fitted curve in the direction sought with a large enough effect; inconclusive = small, poorly fitted or top-dose-only effect, or another doubt; inactive = no such curve, though single readings can be large; an effect the other way counts as inactive or inconclusive.

How the values were obtained:
PA-1 = test: Primary qHTS to identify gynecologic anti-cancer compounds using libraries of approved drugs and bioactive compounds (AID 1345084); conditions: Gynecologic cancer cell panel viability, ATPlite luminescence, 48 h; series mostly up to 57.5 µM; note: nearly all actives have a fitted effect of over 55% in size
In short: (§1)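 Luminescence from the ATPlite ATP-monitoring reagent indicates viable cell number; lower signal means cytotoxicity. Cells received compound 16 h after seeding and were exposed for 48 h across five concentrations.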

SKOV3 = test: as above; conditions: Gynecologic cancer cell panel viability, ATPlite luminescence, 48 h; series mostly up to 57.5 µM
In short: as §1

Tov-21-G = test: as above; conditions: Gynecologic cancer cell panel viability, ATPlite luminescence, 48 h; series mostly up to 57.5 µM
In short: as §1

Tov112D = test: as above; conditions: Gynecologic cancer cell panel viability, ATPlite luminescence, 48 h; series mostly up to 57.5 µM
In short: as §1

[1] = Drug repurposing screens with cells derived from glioblastoma tumor samples (AID 1345199); conditions: GBM patient neurospheres viability, ATP luminescence, 48 h; note: nearly all actives have a fitted effect of over 40% in size; note: potency is the fitted concentration of half-maximal effect
In short: (§2)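 Primary testing used CD133+ neurospheres from four GBM patients, seven concentrations, 48 h exposure and ATP-based viability; confirmation added three slower-growing patient lines.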

astro = test: as above; conditions: viability, ATP luminescence, 48 h; series mostly up to 45.9 µM
In short: as §2

[2] = at 45.9 µM (top of the series), tumour line B
[3] = at 45.9 µM (top of the series), tumour line D
[4] = at 46 µM (top of the series), tumour line A
[5] = at 46.1 µM (top of the series), tumour line C
[6] = at 20 µM (top of the series), tumour line C
[7] = at 21.2 µM (top of the series), tumour line B
[8] = at 21.2 µM (top of the series), tumour line D
[9] = at 21.3 µM (top of the series), tumour line A

Row | Structure (SMILES) | Potency (PA-1) | Potency (SKOV3) | Potency (Tov-21-G) | Potency (Tov112D) | activity, negative = cell killing [1, 2] | activity, negative = cell killing [1, 3] | activity, negative = cell killing [1, 4] | activity, negative = cell killing [1, 5] | Potency (astro) | activity, negative = cell killing [1, 6] [%] | activity, negative = cell killing [1, 7] [%] | activity, negative = cell killing [1, 8] [%] | activity, negative = cell killing [1, 9] [%] | activity change, negative = cytotoxicity (PA-1) | activity change, negative = cytotoxicity (SKOV3) | activity change, negative = cytotoxicity (Tov-21-G) | activity change, negative = cytotoxicity (Tov112D) | Potency ([1]; tumour line A)
1 | CN(C)CC/C=C1/c2ccccc2COc2ccc(CC(=O)O)cc21 | inactive | inactive | inactive | inactive | -11.5% | 1.66% | -15.4% | 4.5% | inactive | – | – | – | – | – | – | – | – | –
2 | CC(=O)Nc1c(I)cc(I)c(C(=O)O)c1I | inactive | inactive | inactive | inactive | -18.2% | -1.85% | -31.3% | 23.7% | inactive | – | – | – | – | – | – | – | – | –
3 | C[C@H](O)C(=O)Nc1c(I)c(C(=O)NC(CO)CO)c(I)c(C(=O)NC(CO)CO)c1I | inactive | inactive | inactive | inactive | – | – | – | – | inactive | 2.37 | -6.73 | -12.3 | -8 | – | – | – | – | –
4 | CCn1cc(C(=O)O)c(=O)c2cnc(N3CCCC3)nc21 | – | – | – | – | – | – | – | – | inactive | -8.14 | -5.2 | -3.67 | -24.5 | 3.4% [at 11.6 µM] | 27% [at 11.6 µM] | 5.91% [at 11.6 µM] | 5.36% [at 11.6 µM] | –
5 | CC(=O)OCC(=O)[C@@]1(O)CC[C@H]2[C@@H]3CCC4=CC(=O)C=C[C@]4(C)[C@H]3[C@@H](O)C[C@@]21C | inactive | inactive | inactive | inactive | -3.24% | -10.4% | -4.22% | 5.52% | inactive | – | – | – | – | – | – | – | – | –
6 | O=c1ccc2ccccc2o1 | inactive | inactive | inactive | inactive | -10.7% | -11.2% | -35.1% | 13.9% | inactive | – | – | – | – | – | – | – | – | –
7 | c1ccc(CNCCNCc2ccccc2)cc1 | inactive | inactive | inactive | inactive | -9.72% | -12.2% | – | -25.1% | inactive | – | – | – | – | – | – | – | – | 22.4 µM (active)
8 | Cc1ccnc(NS(=O)(=O)c2ccc(N)cc2)n1 | inactive | inactive | inactive | inactive | – | – | – | – | inactive | -10.2 | -5.77 | -5.49 | -16.8 | – | – | – | – | –
9 | NC(=O)c1cc[n+](CC2=C(C(=O)[O-])N3C(=O)[C@@H](NC(=O)Cc4cccs4)[C@H]3SC2)cc1 | inactive | inactive | inactive | inactive | – | – | – | – | inactive | -2.18 | -10.7 | -13.1 | -27.6 | – | – | – | – | –
10 | C/C=C/c1ccc(OC)cc1 | inactive | inactive | inactive | inactive | -1.8% | 3.04% | -17.3% | 0.347% | inactive | – | – | – | – | – | – | – | – | –
11 | CCC(C(=O)OCCN(CC)CC)c1ccccc1 (centres undefined) | inactive | inactive | inactive | inactive | -10.7% | 13.4% | -28.5% | 0.404% | inactive | – | – | – | – | – | – | – | – | –
12 | COc1cc(/C=C/C(=O)O[C@H]2CC[C@]34C[C@]35CC[C@]3(C)[C@@H]([C@H](C)CCC=C(C)C)CC[C@@]3(C)[C@@H]5CC[C@H]4C2(C)C)ccc1O | inactive | inactive | inactive | inactive | -21.5% | -21.3% | -29.3% | -22.4% | 17.8 µM (active) | – | – | – | – | – | – | – | – | –
13 | Nc1nc2ncc(CNc3ccc(C(=O)N[C@@H](CCC(=O)O)C(=O)O)cc3)nc2c(=O)[nH]1 | inactive | inactive | inactive | inactive | -3.4% | 4.54% | -10.5% | -9.36% | inactive | – | – | – | – | – | – | – | – | –
14 | C[C@]12CCC(=O)C=C1CC[C@H]1[C@@H]3CC[C@](O)(C(=O)CO)[C@@]3(C)C[C@H](O)[C@@]12F | inactive | inactive | inactive | inactive | -5.55% and -2.43% | -21.3% and -14.3% | -18.5% and -26.2% | -25.3% and 1.15% | inactive | – | – | – | – | – | – | – | – | –
15 | CC(C)(C(=O)c1cccnc1)c1cccnc1 | inactive | inactive | inactive | inactive | – | – | – | – | inactive | -7.19 | -14.8 | -8.11 | -19.8 | – | – | – | – | –
16 | CN(C(=O)CN(CCO)CC(=O)N(C)C(C)(C)Cc1ccccc1)C(C)(C)Cc1ccccc1 | inactive | inactive | inactive | inactive | – | – | – | – | inactive | 7.73 | -8.65 | -0.577 | – | – | – | – | – | 10 µM (active)
